The structures appear in SMILES notation. The panel holds about 83,000 compounds, 20% with a hit somewhere; the sample as a whole holds those more often.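 Each cell line was grown in a 96-well plate and treated with one concentration of compound for 48 hours. Values below 10 were considered active.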 Values without a mark were called inactive. The source made the active and inactive calls.

Consider nine compounds from PubChem BioAssay (NCI).

Some test systems named below: HCT-15 colon; HT29 colon; SNB-75 CNS; SNB-19 CNS; U251 CNS; PC-3 prostate; SK-MEL-5 melanoma; UACC-62 melanoma; LOX IMVI melanoma; SK-MEL-2 melanoma; SN12C renal; UO-31 renal; TK-10 renal; ACHN renal; CAKI-1 renal; A498 renal; MOLT-4 leukemia; SK-MEL-28 melanoma; CCRF-CEM leukemia; EKVX NSCLC.
What all share (test): NCI-60 one-dose screen, 48 h (100 = growth as untreated, 0 = no growth, -100 = all killed)
Conditions in all cases: 10 µM unless noted

On to `CCCC(C(=O)OCC)C(C)OC(=O)OCC` (stereo not given), for which the growth with HCT-15 colon is 99.9%; in the assay with HT29 colon, 104%; with SNB-75 CNS, 79%; in the assay with SNB-19 CNS, 106%; with U251 CNS, 102%; in the assay with PC-3 prostate, 102%. For the same compound, the growth in the assay on SK-MEL-5 melanoma is 103%; in the assay with UACC-62 melanoma it was 103%; with LOX IMVI melanoma it was 99.1%; in the assay on SK-MEL-2 melanoma it was 94.7%; with SN12C renal it was 101%; in the assay on UO-31 renal it was 80.1%. In addition, the growth was 98% with TK-10 renal; 107% with ACHN renal; 96.3% in the assay on CAKI-1 renal; 118% with A498 renal; 89.8% in the assay on MOLT-4 leukemia.
On to `COc1ccc(-c2nc(-c3nc4ccc(F)cc4[nH]3)cc3c2[nH]c2ccccc23)cc1`, for which the growth in the assay on HCT-15 colon was 36.1%; in the assay with HT29 colon it was 32.8%; with SNB-75 CNS, 60.8%; with SNB-19 CNS, 62.3%; with U251 CNS, 29.4%; in the assay with PC-3 prostate, 27.6%. The growth is 51.1% with SK-MEL-5 melanoma; 41.4% in the assay with UACC-62 melanoma; 29.5% in the assay on LOX IMVI melanoma; 57.4% with SK-MEL-28 melanoma; 29.4% with SK-MEL-2 melanoma; 23.1% in the assay with SN12C renal. The growth is 7.03% (active) with UO-31 renal; 32.1% in the assay with ACHN renal; 15.2% with CAKI-1 renal; 26.4% in the assay with A498 renal; 17.6% in the assay on CCRF-CEM leukemia; 22.5% in the assay on MOLT-4 leukemia.
Turning to `O=C(O)c1cccc([N+](=O)[O-])c1/C=C/c1ccccc1`, the growth with HCT-15 colon was 102%; in the assay on HT29 colon, 100%; in the assay with SNB-75 CNS it was 86.9%; in the assay on SNB-19 CNS it was 101%; in the assay on U251 CNS, 97.4%; with PC-3 prostate it was 124%. In addition, the growth in the assay with SK-MEL-5 melanoma was 103%; in the assay on UACC-62 melanoma, 107%; in the assay on LOX IMVI melanoma, 96%; in the assay on SK-MEL-28 melanoma it was 105%; in the assay on SK-MEL-2 melanoma, 106%; in the assay with SN12C renal, 98.7%. In addition, the growth in the assay with UO-31 renal is 92.9%; in the assay on ACHN renal, 110%; with CAKI-1 renal, 93.4%; in the assay with A498 renal, 89.1%; in the assay with CCRF-CEM leukemia, 103%; in the assay with MOLT-4 leukemia, 97.7%.
Turning to `Cc1ccc(C2=NN(c3ccc(S(N)(=O)=O)cc3)C(c3cn(-c4ccccc4)nc3-c3ccccc3)C2)cc1` (stereo not given), the growth is 74.3% in the assay with HCT-15 colon; 46.3% in the assay with HT29 colon; 81.6% with SNB-75 CNS; 87% with SNB-19 CNS; 77.4% in the assay with U251 CNS; 32.3% with PC-3 prostate. The growth in the assay on SK-MEL-5 melanoma was 100%; in the assay on UACC-62 melanoma, 83.5%; in the assay on LOX IMVI melanoma it was 91.2%; with SK-MEL-2 melanoma, 90%; in the assay with SN12C renal it was 30.7%; with UO-31 renal, 30.2%. For the same compound, the growth was 84.2% in the assay on TK-10 renal; 93% in the assay on ACHN renal; 94.7% with CAKI-1 renal; -5.87% (active) with A498 renal; 40.3% in the assay with CCRF-CEM leukemia; 18.7% with MOLT-4 leukemia.
As to `CCC1CCc2nc3sc(C(=O)Nc4cccc(C)c4)c(N)c3cc2C1` (stereo not given), the growth with HCT-15 colon was 43.7%; with HT29 colon it was 47.6%; in the assay on SNB-75 CNS it was 71.2%; in the assay on SNB-19 CNS it was 86%; with U251 CNS it was 66.6%; with PC-3 prostate, 66.7%. Moreover, the growth in the assay on SK-MEL-5 melanoma was 54.5%; with UACC-62 melanoma, 49.2%; in the assay with LOX IMVI melanoma, 72.7%; in the assay with SK-MEL-2 melanoma, 54.6%; in the assay on SN12C renal, 90.8%; with UO-31 renal it was 83.6%. For the same compound, the growth in the assay with TK-10 renal is 78.3%; with ACHN renal it was 87%; with CAKI-1 renal it was 78.1%; in the assay on A498 renal, 45.4%; with CCRF-CEM leukemia it was 47.7%; in the assay with MOLT-4 leukemia it was 52.6%.
Turning to `COc1ccc(/C=C/C(=O)c2cccc(B(O)O)c2)cc1O`, the growth is 12% in the assay with HCT-15 colon; 69.5% in the assay on HT29 colon; 9.35% (active) in the assay on SNB-75 CNS; 59.5% in the assay with SNB-19 CNS; 44.2% in the assay with U251 CNS; 59.9% in the assay on PC-3 prostate. Further, the growth is 81.7% in the assay on SK-MEL-5 melanoma; 33.7% in the assay on UACC-62 melanoma; 13.8% in the assay with LOX IMVI melanoma; 79.2% with SK-MEL-28 melanoma; 107% with SK-MEL-2 melanoma; 28.7% in the assay on SN12C renal. The growth was 19.9% in the assay on UO-31 renal; 99.3% with TK-10 renal; 60.6% with ACHN renal; 52.1% with A498 renal; 46.6% in the assay with MOLT-4 leukemia.
Turning to `COc1ccc(Cn2c(SC)nc(=O)n(Cc3ccc(Cl)cc3)c2=O)cc1`, the growth in the assay with HCT-15 colon was 98.5%; in the assay on HT29 colon it was 121%; in the assay with SNB-75 CNS, 80.7%; in the assay with SNB-19 CNS it was 97%; in the assay on U251 CNS it was 93.2%; in the assay on PC-3 prostate, 90.1%. For the same compound, the growth with SK-MEL-5 melanoma was 107%; in the assay on UACC-62 melanoma, 87.7%; in the assay with LOX IMVI melanoma it was 87.5%; with SK-MEL-28 melanoma it was 102%; in the assay on SK-MEL-2 melanoma, 102%; in the assay on SN12C renal, 93.5%. Besides, the growth in the assay with UO-31 renal was 68.3%; in the assay with ACHN renal, 96.3%; in the assay on CAKI-1 renal, 70.5%; in the assay on A498 renal, 88.9%; with CCRF-CEM leukemia it was 97.7%; in the assay on MOLT-4 leukemia, 95%.
Take `C[C@]12CC[C@@H]3c4cc(O)c(O)cc4CC[C@H]3[C@@H]1CC[C@@H]2O`: the growth is 30% in the assay on HCT-15 colon; 96.4% with HT29 colon; -14.5% (active) with SNB-75 CNS; 66.1% in the assay with SNB-19 CNS; 35.8% with U251 CNS; 58.6% with PC-3 prostate. Moreover, the growth with SK-MEL-5 melanoma was 26.5%; in the assay on UACC-62 melanoma, 33.8%; with LOX IMVI melanoma it was 40%; in the assay on SK-MEL-2 melanoma, -16.8% (active); in the assay with SN12C renal, 50.7%; in the assay with UO-31 renal it was 41.4%. The growth in the assay with TK-10 renal was 87.5%; in the assay with ACHN renal, 42.9%; in the assay with CAKI-1 renal, 33.3%; with A498 renal, 100%; in the assay with MOLT-4 leukemia, 29.1%.
For the compound `Cc1cc(C)c2c(=O)[nH]c(SCC(=O)Nc3cccc(S(=O)(=O)N(C)C)c3)nc2n1`, the growth is 119% in the assay with HCT-15 colon; 104% in the assay with HT29 colon; 90.7% in the assay on SNB-75 CNS; 95.9% in the assay with SNB-19 CNS; 108% with U251 CNS; 95.4% in the assay on PC-3 prostate. Further, the growth with SK-MEL-5 melanoma is 113%; in the assay with UACC-62 melanoma it was 98.3%; with LOX IMVI melanoma, 101%; in the assay on SK-MEL-2 melanoma, 96.5%; in the assay on EKVX NSCLC, 93.3%; in the assay on SN12C renal it was 109%. In addition, the growth is 94.6% in the assay with UO-31 renal; 98.4% in the assay on TK-10 renal; 108% in the assay on ACHN renal; 107% in the assay with CAKI-1 renal; 104% in the assay with A498 renal; 89.1% with CCRF-CEM leukemia. In addition, in the assay on MOLT-4 leukemia, the growth was 96.1%.
